In the library only some 8.3% were active in any assay of this set; here they are far more common.
FBPA Giardia inh – qHTS Assay for Inhibitors of Fructose-1,6-bisphosphate Aldolase from Giardia Lamblia; purified Giardia FBPA; 290,000 compounds, 0.71% hits; Potency, µM (series often up to 59.6 µM), usual class: inhibitors; A8B2U2; also: nearly all actives have a fitted effect of over 55% in size
Target sequence (A8B2U2 whole entry, looked up): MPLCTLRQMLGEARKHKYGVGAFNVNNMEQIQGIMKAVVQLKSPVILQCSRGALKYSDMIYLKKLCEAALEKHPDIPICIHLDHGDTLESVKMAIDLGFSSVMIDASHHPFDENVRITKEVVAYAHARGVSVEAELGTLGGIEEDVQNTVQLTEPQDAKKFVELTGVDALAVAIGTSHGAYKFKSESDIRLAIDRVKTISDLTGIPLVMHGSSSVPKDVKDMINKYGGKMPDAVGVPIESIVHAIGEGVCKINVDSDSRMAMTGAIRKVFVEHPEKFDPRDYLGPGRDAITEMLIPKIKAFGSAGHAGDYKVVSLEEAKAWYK
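Giardia FBPA (40 nM reagent) was preincubated 10 min at RT with compound (up to 57.5 uM final), then substrate plus GAPDH/TPI/NAD/arsenate coupling system with diaphorase/resazurin was added; resorufin fluorescence (525/598 nm) was read after 20 min.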
Marburg entry inh – qHTS for inhibitors of binding or entry into cells for Marburg Virus; Marburg virus pseudotyped entry inhibition, cell reporter; AID 540276, 2011; 300,000 compounds, 1.8% hits; Potency, µM (highest dose often 37.8 µM), actives largely listed as inhibitors; calls by dose curve; tested in HEK293 cells
HCMV inh – qHTS Assay for inhibitors of the human cytomegalovirus (HCMV); 410,000 compounds, 4.5% hits; AID 1259415, 2018; HFF cells, HCMV-luciferase reporter, 72 h; active compounds read low; activity change, negative = inhibition, % at 57.5 µM; in the data active = activity change below about -60%; inconclusive = no clear call, values can overlap the other calls; inactive = above about -39%
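Compounds were evaluated in HFFs infected with an HCMV luciferase reporter virus (MOI 1 PFU/cell). Luciferase in lysates collected 72 h post infection served as the replication measure.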
LASV entry inh – qHTS for Inhibitors of binding or entry into cells for Lassa Virus | Lassa virus pseudotype entry inhibition, cell reporter | Potency, µM (titrated, usually from 37.9 µM), hits mostly inhibitors | 300,000 compounds, 1.2% hits; calls by dose curve; tested in HEK293 cells; also: nearly all actives have a fitted effect of over 50% in size
FMDV inh – High Throughput Screening for Foot and Mouth Disease Virus Antivirals | 410,000 compounds, 1.2% hits | FMDV antiviral cell-based qHTS | AID 1159524, 2015 | Potency, µM (top dose mostly 57.9 µM), usual class: inhibitors; calls by dose curve; tested in HEK293T cells; also: read-out not given here; nearly all actives have a fitted effect of over 45% in size
HCV inh – qHTS Assay for Inhibitors of Hepatitis C Virus (HCV). Potency, µM (series often up to 41.8 µM), actives largely listed as inhibitors. 340,000 compounds, 3.4% hits. Huh7.5.1 HCVcc-Cre infection, luciferase reporter, 44 h
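Cells seeded at 1,000/well and cultured 4 h, then compounds added followed by HCVcc-Cre virus (~0.5 moi). After 44 h further culture, luciferase substrate was added, plates held 15 min at room temperature, and luminescence read for 15 sec.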
Hits are given with their value; [ ] = another dose, or the depositor's remark. Unless noted, calls follow the shape of the dose curve; as a rule, active = well fitted curve in the direction sought with a large enough effect; inconclusive = small, poorly fitted or top-dose-only effect, or another doubt; inactive = no such curve, though single readings can be large; an effect the other way counts as inactive or inconclusive.

Screening Cc1[nH]c2ccc(C(=O)N3CCN(c4ccccc4F)CC3)cc2c1C returned HCMV inh inactive, LASV entry inh inconclusive and FMDV inh inactive.
O=C(NCCC1=CCCCC1)c1ccc2c(c1)N(Cc1cccc(Cl)c1)C(=O)c1ccccc1S2=O (centres undefined) was read as HCMV inh -62.8, LASV entry inh inactive and FMDV inh inactive.
COc1ccc(-c2nc3ccccn3c2NC2CCCCC2)cc1SC1CCCCC1 was read as HCMV inh -99, FMDV inh inconclusive and HCV inh inconclusive.
`COc1ccccc1C(=O)Nc1ccc(S(=O)(=O)N2CCN(C)CC2)cc1` gave Marburg entry inh inactive, HCMV inh inactive, LASV entry inh inactive, FMDV inh inactive and HCV inh inactive.
CCOCC(=O)Nc1nc2ccc(OCC)cc2s1 was read as FBPA Giardia inh inactive, Marburg entry inh inconclusive, HCMV inh inactive, LASV entry inh inconclusive, FMDV inh inactive and HCV inh inactive.
`C=CCn1c(SCC(=O)N2CC(=O)Nc3ccccc32)nc2scc(-c3cccs3)c2c1=O` gave FBPA Giardia inh inactive, Marburg entry inh inconclusive, HCMV inh inactive, LASV entry inh 15µM, FMDV inh inconclusive and HCV inh inconclusive.
Screening Cc1sc(NC(=O)c2cc(-c3ccc(Cl)cc3)nc3ccccc23)c(C(N)=O)c1C returned FBPA Giardia inh inactive, Marburg entry inh inconclusive, HCMV inh inactive, LASV entry inh inconclusive, FMDV inh inconclusive and HCV inh inconclusive.
CCC(C(=O)NC1CCCCC1)n1nc(C)c2sc3ccccc3c2c1=O (centres undefined) was read as Marburg entry inh inactive, HCMV inh inactive, LASV entry inh inactive and FMDV inh inactive.
For C[N+]1(C)CCC[C@H]1C(=O)[O-] the results were FBPA Giardia inh inactive.
Cc1cc(Nc2ccccc2)n(-c2ccccc2)n1 was read as FBPA Giardia inh inactive, Marburg entry inh inconclusive, HCMV inh inactive, LASV entry inh inactive, FMDV inh inactive and HCV inh inconclusive.
For CCn1cc2nc(SCc3cc(C)ccc3C)n(Cc3ccc(OC)cc3)c(=O)c2n1 the results were HCMV inh inactive, LASV entry inh inconclusive and FMDV inh inconclusive.
`O=C(/C=C/c1ccc(I)cc1)c1ccc(B(O)O)cc1` gave FBPA Giardia inh inactive.
CC(NC(=O)Cc1cc(F)cc(F)c1)C(=O)NC(C(=O)OC(C)(C)C)c1ccccc1 (centres undefined) was read as FBPA Giardia inh inactive and FMDV inh inactive.
For CCOC(=O)c1cc(-c2ccc(C)cc2)n(CCC(=O)N2CCN(c3ccccn3)CC2)c1C the results were FBPA Giardia inh inactive, Marburg entry inh 21µM, HCMV inh inactive, LASV entry inh 16µM, FMDV inh inconclusive and HCV inh inconclusive.
`Cc1ccc(C(=O)Nc2ccc(Br)c(C(F)(F)F)c2)cc1` gave Marburg entry inh 16.4µM, HCMV inh inactive, LASV entry inh inconclusive, FMDV inh inactive and HCV inh 11.2µM.
`CC(C)c1ccc(N2C(=O)NC(=O)/C(=C/C=C/c3ccco3)C2=O)cc1` gave FBPA Giardia inh inactive, Marburg entry inh inconclusive, HCMV inh -101, LASV entry inh inconclusive, FMDV inh 13µM and HCV inh inconclusive.
For O=C(Nc1ccc(F)cc1)c1oc2ccccc2c1NC(=O)C1CCCCC1 the results were Marburg entry inh inconclusive, HCMV inh inactive, LASV entry inh inactive and FMDV inh inactive.
CCC(C)NC(=O)CSc1nc2cc3c(cc2c(=O)n1Cc1ccc(C(=O)NCCc2ccc(OC)c(OC)c2)cc1)OCO3 (centres undefined) was read as LASV entry inh inactive.
Screening C(=C\c1sc(Nc2ccccc2)n[n+]1-c1ccccc1)/c1ccccc1 returned HCMV inh inactive, FMDV inh 6.3µM and HCV inh inactive.
For CCCCSCCCNC(=O)CN1C(=O)c2cccnc2Oc2ccc(Cl)cc21 the results were HCMV inh inactive, LASV entry inh inactive and FMDV inh inactive.
COc1ccc2c3c([nH]c2c1)[C@@H](CO)N(C(=O)c1ccccc1)CC31CN(C(=O)CC2CC2)C1 was read as HCMV inh inactive.
COc1cc(OC)cc(-c2cc3ccc(OC)cc3cn2)c1 was read as HCMV inh inactive, FMDV inh inactive and HCV inh inconclusive.
For COc1ccc(CCNCc2c(OC)ccc3ccccc23)cc1OC the results were FBPA Giardia inh inactive, HCMV inh inactive, FMDV inh inactive and HCV inh 11.2µM.
CC[C@H]1CN2CCc3cc(OC)c(OC)cc3[C@H]2C[C@@H]1C[C@@H]1NCCc2cc(OC)c(OC)cc21 was read as FBPA Giardia inh inactive and Marburg entry inh 0.22µM.
Screening Cn1c(=O)c2c(nc(NCCNC(=O)c3ccco3)n2Cc2ccc(Cl)cc2Cl)n(C)c1=O returned FBPA Giardia inh inactive, Marburg entry inh inactive, HCMV inh -74, LASV entry inh inconclusive, FMDV inh inactive and HCV inh inactive.
COc1ccc(N(C(=O)c2snc(C(N)=O)c2N)C(C(=O)NCc2ccc(F)cc2)c2ccc(C)o2)c(OC)c1 (centres undefined) was read as FBPA Giardia inh inactive, Marburg entry inh 13µM, HCMV inh inconclusive, LASV entry inh 8.9µM, FMDV inh inactive and HCV inh inconclusive.
For CSc1nc(-c2ccc(Cl)cc2)c(C#N)c(=O)[nH]1 the results were FBPA Giardia inh inactive, Marburg entry inh inactive, HCMV inh -76, LASV entry inh inactive, FMDV inh inactive and HCV inh inactive.
For Cn1c(=O)c2c(ncn2Cc2cccc(Cl)c2)n(C)c1=O the results were FBPA Giardia inh inactive, Marburg entry inh inconclusive, HCMV inh -75, LASV entry inh inactive and HCV inh 11µM.
`O=c1cc(O)c2ccc(O)cc2o1` gave FBPA Giardia inh inactive, HCMV inh inactive, FMDV inh inactive and HCV inh inactive.
CCOC(=O)N1CCc2c(sc(NC(=O)c3ccc(S(=O)(=O)N4CCCC4)cc3)c2C#N)C1 was read as FBPA Giardia inh inactive, HCMV inh inactive, FMDV inh 18µM and HCV inh inconclusive.
For Cn1ccc2cc(NC(=O)Nc3cccnc3)ccc21 the results were FBPA Giardia inh inactive, HCMV inh -100, FMDV inh inactive and HCV inh inconclusive.
`CCCOc1ccc(C(=O)Nc2ccc(S(=O)(=O)NC3=NCCCCC3)cc2)cc1` gave Marburg entry inh inconclusive, HCMV inh -62, LASV entry inh inactive, FMDV inh inactive and HCV inh inconclusive.
